MITF inh – MITF inhibitors, primary screen, biochemical, AlphaScreen, human | AlphaScreen MITF homodimerization, bead proximity signal | inhibition, % at 2.6 µM | hit rate 0.91% among 650,000 | AID 1259374, 2018; in the data active = inhibition above about 50%;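 note: 0% = vehicle wells with protein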
GPR151 ag – activators of human GPR151, primary screen, cell-based, PathHunter beta-arrestin, luminescence | hit rate 1% among 650,000 | PathHunter beta-arrestin GPR151 cells | AID 1508602, 2020 | activation, % at 11.2 µM; in the data active = activation above about 4.9%;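 note: 0% = median of compound wells and 100% = cells with positive control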
Target sequence (Q8TDV0 whole entry, looked up): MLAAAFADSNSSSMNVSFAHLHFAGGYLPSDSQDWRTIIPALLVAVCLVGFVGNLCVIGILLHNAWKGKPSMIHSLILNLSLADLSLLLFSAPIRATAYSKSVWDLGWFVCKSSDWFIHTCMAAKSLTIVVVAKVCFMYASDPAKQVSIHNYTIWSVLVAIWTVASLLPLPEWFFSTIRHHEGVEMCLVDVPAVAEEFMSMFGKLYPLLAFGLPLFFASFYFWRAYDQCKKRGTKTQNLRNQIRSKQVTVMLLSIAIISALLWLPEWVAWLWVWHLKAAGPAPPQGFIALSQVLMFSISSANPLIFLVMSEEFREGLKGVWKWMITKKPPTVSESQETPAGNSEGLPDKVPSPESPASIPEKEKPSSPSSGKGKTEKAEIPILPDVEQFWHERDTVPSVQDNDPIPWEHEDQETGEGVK
TEAD-YAP inh – TEAD-YAP interaction inhibition, primary screen, TEAD-YAP interaction inhibitor project, luminescence, HEK-TIYL cells | hit rate 1.4% among 640,000 | AID 1259422, 2018 | TEAD-Gal4/YAP UAS-luciferase luminescence | inhibition, % at 9.12 µM; in the data active = inhibition above about 32%;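 note: 0% = median of test compound wells and 100% = reference inhibitor wells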
FBW7 act – FBW7 E3 ligase activators, primary screen, biochemical, AlphaScreen, human | normalized activity (activation), % at 26.1 µM | hit rate 0.13% among 650,000 | AlphaScreen FBW7–phospho-cyclin E peptide binding, activator screen | AID 1259310, 2017; in the data active = normalized activity above about 1.9%;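 note: purified mutant Fbw7 with reduced substrate affinity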
Starred values were filed as active, the others as inactive. Shown are actives, neighbours in structure and some others; about 3.4% of the full set was active somewhere.

SMILES	MITF inh	GPR151 ag	TEAD-YAP inh	FBW7 act
COc1cc(/C=C2/SC(=S)N(CCCC(=O)O)C2=O)ccc1O	5.7	-7.1	60.9*	0.0
O=C(Oc1ccc2c(c1)OCO2)C12CC3CC(CC(Cl)(C3)C1)C2	-21.5	0.8	-2.5	-0.1
O=C(CSc1nnc2ccc(-c3ccc(Cl)cc3)nn12)N1CCCc2ccccc21	5.2	-0.5	-2.8	0.1
c1ccc(OCCNc2nc(Nc3ccncn3)nc3nc[nH]c23)cc1	-0.1	0.4	11.8	32.8*
O=C(CN1C(=O)CCC1=O)Nc1nc(-c2ccc3c(c2)CCCC3)cs1	9.1	0.5	-5.3	0.1
COc1cc(C=C(C#N)C#N)ccc1OC(=O)c1cccs1	3.1	-1.0	-0.6	0.2
Cn1c(Nc2nc(NCc3nc4ccccc4[nH]3)c3ncn(C4CCCCC4)c3n2)nc2ccccc21	-8.5	-1.9	33.6*	-0.1
CC1=C(C(=O)OCC(F)(F)F)C(c2ccc([N+](=O)[O-])cc2)NC(=O)N1 (stereo not drawn)	-5.5	0.8	-3.9	-0.2
N#Cc1cc(-c2ccnc(Nc3cccc(NC(=O)N4CCCC4)c3)n2)ccc1N1CCCC1	22.3	0.3	45.2*	0.3
N#Cc1ccc(-c2nc(-c3c(F)cccc3F)no2)cc1	9.2	1.9	-16.1	0.5
O=C1C(=O)N(CCN2CCOCC2)C(c2cccnc2)/C1=C(/O)c1ccc(Br)cc1 (stereo not drawn)	1.6	-0.6	-5.4	0.4
COc1cccc(C(=O)/C=C/Nc2ccc([N+](=O)[O-])cc2OC)c1	1.1	0.4	34.6*	-0.1
CCC(=O)NC(c1ccc(C)cc1)c1ccc2cccnc2c1O (stereo not drawn)	27.9	-0.5	88.1*	-0.5
COc1cccc(NC(=O)CSc2nnc(-c3ccncc3)n2-c2ccccc2C)c1	-22.5	-0.3	14.4	0.0
CCOc1cc(/C=C2\C(=O)N(c3cccc(C(=O)O)c3)N=C2C)cc(Cl)c1OC	60.8*	-0.9	-1.8	-1.2
Cc1ccc(-n2ncc3c(N4CCCCC4)ncnc32)cc1C	9.9	-4.4	73.4*	0.0
Cc1cc(NC(=O)CCS(=O)(=O)c2ccc(Cl)cc2)no1	20.3	-1.8	-0.2	0.2
Cc1c(NC(=O)Cc2ccccc2)cccc1-c1nc2ncccc2o1	-9.7	-0.1	-11.2	-0.1
Cc1cc(NCCCN(C)C)n2c(nc3ccccc32)c1C#N	14.0	-1.2	50.4*	0.1
CCOc1ccc(Br)cc1/C=N/n1cnnc1	-2.3	1.6	5.7	-0.1
COC(=O)Nc1ccc(S(=O)(=O)N2CCCc3ccccc32)cc1	6.6	2.4	55.7*	0.1
Cc1ccc(NC(=O)CN(C)C(=O)CCl)cc1	4.2	-1.0	62.7*	0.1
COc1ccc(-c2cnc3ccc(NCc4ccc5c(c4)OCO5)nn23)cc1	-8.8	-0.5	35.6*	0.0
CCOC(=O)c1sc2nc(SCC(=O)N3CCCc4ccccc43)n(CCc3ccccc3)c(=O)c2c1C	0.1	0.0	3.6	-0.1
COc1ccc(NC(=O)COc2ccc3c(=O)c(-c4ccccc4)coc3c2)c([N+](=O)[O-])c1	6.5	0.4	-4.0	0.2
SMILES	MITF inh	GPR151 ag	TEAD-YAP inh	FBW7 act
Cc1ccc2nc(C)c3c(c2c1)OC(CBr)C3 (stereo not drawn)	-7.1	0.9	11.0	0.0
CCOC(=O)C1=C(C)N=c2s/c(=C/c3ccccc3O)c(=O)n2C1c1ccccc1 (stereo not drawn)	-5.4	3.9	-14.7	0.0
CCCCCc1ccc(-c2ccc(CCC)cn2)cc1	-8.2	-2.7	-6.8	0.3
CCOC(=O)N1CCc2c(sc(NC(=O)/C=C/c3ccccc3)c2C#N)C1	-8.8	-2.0	34.7*	0.0
COc1cc([N+](=O)[O-])ccc1N/C=C/C(=O)c1ccccc1	-5.1	-4.7	71.3*	0.0
CC1Cc2cc(S(=O)(=O)N(C)CC(=O)Nc3cccnc3)ccc2N1C(=O)C1CC1 (stereo not drawn)	8.1	-1.3	39.3*	-0.2
O=C1N=C(N2CCOCC2)S/C1=C\c1ccc(F)cc1	9.7	-0.9	-24.7	0.0
Cc1csnc1NC(=O)c1c(N)nc2c(c1C(F)(F)F)OC1=C(CCCC1)O2	-4.9	0.0	79.2*	0.0
Cn1ccnc1C1(O)CCN(CC(=O)Nc2ccccc2N2CCOCC2)CC1	4.3	1.1	8.7	0.0
CC1CCCN(c2ccc3nc4ccccc4c(=O)n3n2)C1 (stereo not drawn)	8.8	-4.3	71.4*	0.4
CCOC(=O)c1c(C)n(CC(O)CNC(C)C)c2ccc(OC)cc12 (stereo not drawn)	4.6	0.9	-6.0	-0.1
CCn1c(SCC(=O)N2CCN(c3ccccc3)CC2)nnc1-c1ccccc1O	8.6	2.6	33.9*	-0.1

Source: PubChem
